The text below walks through data of PubChem BioAssay AID504848 (National Center for Advancing Translational Sciences (NCATS), 2011).

In all, about 2,300 compounds went through this assay and about 1,400 (61%) were called active. About 29% were inconclusive and are not listed. So high a share suggests a set chosen from earlier hits. This is one part of the list. A number with no mark means an inactive call. The call rests on the fitted dose curve; in most records, active means well fitted inhibition curve with a large enough effect; inconclusive means small, poorly fitted or top-dose-only effect, or effect the other way; inactive means no such curve, though single readings can be large or run the other way.
On the % scale 0 is the no-effect control and ±100 the full control effect; potency means the concentration at half of the fitted maximal effect.

The experiment can be described thus: Confirmation screen for delayed death inhibitors of the malarial parasite plastid, 96 hour incubation. Further: nearly all actives have a fitted effect of over 60% in size. Conditions: P. falciparum luciferase growth in erythrocytes; series mostly up to 28.7 µM; activity change, negative = inhibition: at the top concentration. Put shortly: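 Two-generation (96 h, 37 C) exposure of P. falciparum carrying an integrated firefly luciferase reporter in erythrocytes, 0.1% parasitemia and 2% hematocrit final, Albumax-supplemented RPMI. Luminescence decrease measures growth inhibition.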
Consider `COC(=O)C(=Cc1ccccc1[N+](=O)[O-])C(=O)OC`, for which the Potency is 3.98 µM (active).

Turning to `O=C(CSc1nc2c(sc3ccccc32)c(=O)n1-c1ccccc1)NCc1ccco1`, the Potency is 12.6 µM (active).

Turning to `CCOC(=O)CSc1nc2sc3c(c2c(=O)n1C1CCCCC1)CCN(C)C3`, the Potency was 2 µM (active).

With `CCOC(=O)C1CCN(c2cc3c(cc2NC(=O)c2ccccc2Cl)n(C)c(=O)n3C)CC1`, the Potency is 7.94 µM (active).

For `O=S(=O)(c1ccc(Cl)c(Cl)c1)c1snnc1-c1ccccc1`, the Potency was 7.94 µM (active).

In the case of `CC1CCC(NC(=O)CN(C)S(=O)(=O)c2ccc3c(c2)c(=O)n(C)c(=O)n3C)CC1` (stereo not drawn), the Potency is 3.98 µM (active).

For `C=CCNC(=O)c1onc(CSc2cccc(C)c2)c1C(=O)O`, the “activity change, negative = inhibition” value is -27.8%.

In the case of `Cc1onc(-c2c(F)cccc2Cl)c1-c1nnc(-c2ccc(C(F)(F)F)cc2)o1`, the Potency is 6.31 µM (active).

Take `COc1ccc(CN(C(=O)c2oc3ccc(F)cc3c2C)C2CCS(=O)(=O)C2)cc1` (stereo not drawn): the Potency is 14.1 µM (active).

Regarding `CCCN1C2=C(C(=O)CCC2)C(c2ccc(O)c(Br)c2)C2=C1CCCC2=O`, the Potency is 12.6 µM (active).

As for `O=C1CN(C(=O)c2ccc(Cl)c(S(=O)(=O)N3CCc4ccccc43)c2)c2ccccc2N1`, the Potency is 12.6 µM (active).

Turning to `CCCC(=O)Nc1nnc(CC(=O)N2CCCC2)s1`, the “activity change, negative = inhibition” value was 25.1%.

Turning to `COc1ccc(-c2c(C(C)=O)c(C)n(C)c2C)cc1`, the Potency is 10 µM (active).

As to `CCCc1cc(C(=O)N2CCCC(N3CCN(c4ccccc4F)CC3)C2)n(C)n1` (stereo not drawn), the Potency is 10 µM (active).

With `COc1ccc(-c2nc(N3CCN(C)CC3)sc2-c2ccc(OC)cc2)cc1`, the Potency is 12.6 µM (active).

For the molecule `O=C(OC[C@@H]1O[C@@](O)(COC(=O)c2cccnc2)[C@H](OC(=O)c2cccnc2)[C@H]1OC(=O)c1cccnc1)c1cccnc1`, the Potency was 6.31 µM (active).

`CN(C)S(=O)(=O)c1cccc(NC(=S)N/N=C/c2cc(Br)ccc2O)c1`: the Potency is 3.98 µM (active).

In the case of `C[C@@H]1CCC2[C@@H](C)[C@@H](O)O[C@@H]3O[C@@]4(C)CC[C@@H]1[C@@]23OO4` (stereo partly drawn), the Potency is 0.0251 µM (active).

Consider `CC[C@@H](C)C(NC(=O)OC(C)(C)C)c1cn([C@@H](CCCCNC(=O)OC(C)(C)C)C(=O)N2CCN(C(=O)OC(C)(C)C)CC2)nn1` (stereo partly drawn), for which the Potency was 1.26 µM (active).

With `CSc1nnc(C)c(=O)[nH]1`, the “activity change, negative = inhibition” value is -5.97%.

Take `Nc1ccccc1C#CC(=O)c1ccccc1`: the Potency was 14.1 µM (active).

For `O=C(C[C@@H]1C/C=C\CC[C@@H](Cc2ccc(F)cc2)C(=O)OC[C@@H]2CCCN2C1=O)NCCO`, the Potency is 10 µM (active).

As to `COC(=O)[C@]1(CC(C)C)N[C@H](c2ccc(-c3ccc(F)cc3)c(OC)c2)[C@@H]2C(=O)N(C)C(=O)[C@@H]21`, the Potency is 2 µM (active).

For the molecule `Cc1cccc(-n2ncc3c2CCCC3NC(=O)C2=CC(=O)CC(C)(C)O2)c1C` (stereo not drawn), the Potency is 12.6 µM (active).

Consider `COc1ccc(CNc2ncc(-c3ccc(Cl)cc3)n2C)c(OC)c1OC`, for which the Potency is 12.6 µM (active).

Regarding `O=C(NNc1ccnc2cc(Cl)ccc12)C1CCCCC1`, the Potency was 0.282 µM (active).

As to `O=C(Nc1ccccc1SCC1CSc2nc3ccccc3c(=O)n21)c1ccccc1Cl` (stereo not drawn), the Potency is 11.2 µM (active).

Take `CCOC(=O)c1c(C)nc(C)c(C(=O)OCC)c1-c1ccc(Br)cc1`: the Potency is 11.2 µM (active).

Consider `COc1ccccc1OCC(=O)Nc1ccc(S(=O)(=O)N2CCCCCC2)cc1`, for which the Potency was 12.6 µM (active).

As for `CSc1nnc2c3ccccc3n(CCc3ccccc3)c2n1`, the Potency is 15.8 µM (active).

As to `Cc1occc1C(=O)NC1CCCN(Cc2ccc(CC(C)C)cc2)C1` (stereo not drawn), the Potency was 12.6 µM (active).

On to `Cc1cc[n+]2cc(-c3cccc([N+](=O)[O-])c3)c(-c3cccc([N+](=O)[O-])c3)cc2c1`, for which the Potency is 0.112 µM (active).

On to `CSc1ccc(C2c3[nH]c4ccccc4c3CCN2C(=O)c2ccnn2C)cc1` (stereo not drawn), for which the Potency is 3.98 µM (active).

As to `COC(=O)c1c(NC(=O)c2ccco2)sc2c1CC(C)(C)NC2(C)C`, the Potency is 14.1 µM (active).

In the case of `COC(=O)c1ccc(NC(=O)C[n+]2ccccc2C)cc1`, the Potency is 12.6 µM (active).

Take `C/C(=C\C(=O)OCCCCCCCCC(=O)O)C[C@@H]1OC[C@H](C[C@@H]2O[C@H]2[C@@H](C)[C@H](C)O)[C@@H](O)[C@H]1O`: the Potency is 0.501 µM (active).

Regarding `CC(Oc1ccc(Br)cc1)C(=O)N1CCN(c2ccccn2)CC1` (stereo not drawn), the Potency is 12.6 µM (active).

As to `O=C1C(=O)c2ccccc2C(O)=C1c1cccc([N+](=O)[O-])c1`, the Potency was 10 µM (active).

Consider `Cn1nnnc1Sc1ncnc2scc(-c3cccc(S(C)(=O)=O)c3)c12`, for which the Potency is 12.6 µM (active).

For the molecule `COc1cccc(C(=O)/C=C/c2ccc(OCC#N)c(OC)c2)c1`, the Potency was 3.98 µM (active).

In the case of `COc1ccc(/C=C2\CN(Cc3ccccc3)C/C(=C\c3ccc(OC)c(O)c3)C2=O)cc1O`, the Potency is 0.708 µM (active).

As to `N#C/C(=C\c1ccc(-c2ccc(C(=O)O)cc2)o1)C(=O)Nc1ccc(F)cc1`, the Potency was 10 µM (active).

In the case of `O[C@@H](c1cc(C(F)(F)F)nc2c(C(F)(F)F)cccc12)[C@H]1CCCCN1`, the Potency is 0.178 µM (active).

For the molecule `O=C(Cn1c(=O)oc2ccc(Cl)cc21)NC1CCCCC1`, the Potency is 10 µM (active).

On to `COc1cccc(CN(C)CC2CCCN(CCc3ccc(Cl)cc3)C2)c1OC` (stereo not drawn), for which the Potency was 2.82 µM (active).

Take `Cc1ccc(S(=O)(=O)N2CCN(c3ccc(C(=O)N4CCOCC4)cc3[N+](=O)[O-])CC2)cc1`: the Potency is 4.47 µM (active).

For `CCCCOc1ccc(NC2=NC3(CCCC3)N=C(N)N2)cc1`, the Potency is 0.708 µM (active).

For the molecule `COC1C(OC(=O)/C=C/C=C/C=C/C=C/C(=O)O)CCC2(CO2)C1C1(C)OC1CC=C(C)C` (stereo not drawn), the Potency is 0.0501 µM (active).

Regarding `COc1ccc(NC(=O)C#Cc2ccccc2)cc1`, the Potency was 7.94 µM (active).

For the molecule `CNC(=S)N(CCc1c(C)[nH]c2ccc(C)cc12)Cc1cc(OC)c(OC)c(OC)c1`, the Potency is 11.2 µM (active).

For `NNc1nc(-c2ccccc2Cl)c2cc(Br)ccc2n1`, the Potency was 11.2 µM (active).

For the molecule `O=C(NCCN1CCN(c2ccc([N+](=O)[O-])cc2)CC1)NCc1ccccc1`, the Potency is 12.6 µM (active).

As for `COc1ccccc1NS(=O)(=O)c1ccc2oc(SCc3ccc(C#N)cc3)nc2c1`, the Potency is 12.6 µM (active).

Turning to `COc1cc(/C=C2\COC/C(=C\c3ccc(O)c(OC)c3)C2=O)ccc1O`, the Potency was 3.55 µM (active).

Consider `O=C(CN1CCCCC1)N/N=C/c1ccc(Cl)cc1`, for which the “activity change, negative = inhibition” value is 6.26%.

Regarding `COc1ccc(OC)c(/C=C/c2c([N+](=O)[O-])c(=O)n(C)c(=O)n2C)c1`, the Potency was 12.6 µM (active).

With `C=C[C@]1(C)C[C@@H](OC(=O)CSCCN(CC)CC)[C@]2(C)C(C)CC[C@]3(CCC(=O)[C@H]32)[C@@H](C)[C@@H]1O` (stereo partly drawn), the Potency is 2 µM (active).

For `COc1cc2c(cc1OC)CN(C(=O)COc1ccccc1C#N)CC2`, the “activity change, negative = inhibition” value was -97.4%.

On to `Cc1cnc(CNC(=O)c2ccc3oc(Cc4ccc(Cl)cc4)nc3c2)cn1`, for which the Potency was 12.6 µM (active).

`O=S(=O)(NCC(O)c1ccccc1)c1cc(Cl)sc1Cl` (stereo not drawn): the “activity change, negative = inhibition” value was 14.6%.

As for `C=CCn1c(SCc2cc(=O)n3cc(C)ccc3n2)nnc1-c1ccc(F)cc1`, the Potency is 8.91 µM (active).

On to `CCC1=C/C(=C/c2sc3ccccc3[n+]2CC)CC(C)(C)C1`, for which the Potency is 0.355 µM (active).

`O=C(CCl)Nc1ccc(S(=O)(=O)Nc2nccs2)cc1`: the Potency was 1.26 µM (active).

With `Fc1ccccc1C1c2[nH]c3ccccc3c2CCN1Cc1cccn1-c1ncccn1` (stereo not drawn), the Potency was 12.6 µM (active).

Regarding `CCOc1ccccc1NC(=O)/C(C#N)=C/c1cccnc1`, the Potency is 12.6 µM (active).

With `COc1ccc(C)cc1NC(=O)CSCc1ccccc1C`, the Potency is 12.6 µM (active).

`CCn1c(=O)c(CCC(=O)N2CCOCC2)c(C)c2c(C)nn(-c3ccccc3)c21`: the Potency is 10 µM (active).

For the molecule `Cc1c(/C=N/NC(=O)c2cccs2)c2ccccc2n1Cc1ccccc1Cl`, the Potency was 3.16 µM (active).

Turning to `COc1ccc2cc3cc(C(=O)Nc4ccc5c(c4)OCO5)oc3nc2c1`, the Potency was 0.891 µM (active).

For the molecule `Cc1c(OCC(=O)NCc2cccnc2)ccc2c3c(c(=O)oc12)CCCC3`, the Potency is 12.6 µM (active).

On to `Cc1cc(NC(=O)COC(=O)c2ccccc2S(=O)(=O)N(C)c2ccccc2)no1`, for which the Potency is 7.94 µM (active).

As to `O=C(Nc1ccccc1O)c1ccc([N+](=O)[O-])cc1`, the Potency was 12.6 µM (active).

Take `COC(=O)COc1ccc2c(=O)c(-c3ccccc3OC)coc2c1`: the “activity change, negative = inhibition” value is -27.7%.

`O=C(N1CCOCC1)N1c2ccccc2Sc2ccccc21`: the “activity change, negative = inhibition” value is -14.8%.

As for `CCOc1ccc(NC(=O)C[n+]2ccc(N(C)C)cc2)cc1`, the Potency is 0.501 µM (active).

Regarding `Cn1c(CCN2CCCCC2)nc2cc(NS(=O)(=O)c3ccc(F)cc3)ccc21`, the Potency was 12.6 µM (active).

For the molecule `O=C(Nc1ccc(F)cc1F)c1ccc2c(c1)[nH]c(=O)n2Cc1ccc(F)cc1`, the Potency was 14.1 µM (active).

With `O=C(CSc1nc(-c2ccco2)cc(C(F)(F)F)n1)Nc1ccccc1C(F)(F)F`, the Potency is 12.6 µM (active).

Regarding `COc1ccc(-c2cc(CNC(=O)CCl)on2)cc1`, the Potency was 1.41 µM (active).

In the case of `CC(C)(C)c1ccc(C(O)CCCN2CCC(C(O)(c3ccccc3)c3ccccc3)CC2)cc1` (stereo not drawn), the Potency is 11.2 µM (active).

As to `O=C(O)c1ccccc1Nc1ccc([N+](=O)[O-])cc1`, the “activity change, negative = inhibition” value is 15.4%.

`O=C(COC(=O)C1C2CC3OC(=O)C1C3C2)Nc1ccccc1` (stereo not drawn): the “activity change, negative = inhibition” value is -15.9%.

For the molecule `CN(CCOc1ccccc1)C(=O)C1CCC(=O)N(CCN2CCOCC2)C1` (stereo not drawn), the “activity change, negative = inhibition” value was 4.57%.

Consider `CCOC(=O)c1ccc2c(c1)n(CC)c(/C=C/N(C)c1ccccc1)[n+]2CC`, for which the Potency is 0.0891 µM (active).

Consider `O=C(O)c1cc2ccccc2c(N=Nc2cccnc2)c1O`, for which the Potency is 3.98 µM (active).

As to `C=CCSC(=C(C#N)C#N)c1cc2c([nH]1)CCCC2`, the Potency is 4.47 µM (active).

`COc1ccc(C(=O)Nc2c(N)nc(SCC(=O)Nc3ccc(NC(C)=O)cc3)[nH]c2=O)cc1OC`: the Potency was 12.6 µM (active).

Take `O=C(Nc1cccc([N+](=O)[O-])c1)c1ccc2nsnc2c1`: the “activity change, negative = inhibition” value was 3.84%.
